Compounds with a hit are over-represented: about 2.5% of the library has one in this group of screens.
STAT3 SMM: STAT3 (human) binding. P40763. Small molecule microarray, His-STAT3 binding, anti-His fluorescence. calls only. actives 0.2% (n = 17,000). AID 624138;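 active = compounds whose four printed spots each show fluorescence over background unusually high for their array block, chance value under 7%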
p53 mut binder: mutant p53 (human) binding; actives 0.4% (n = 17,000); calls only; AID 624136; small molecule microarray binding, anti-GST fluorescence;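 active = compounds whose four printed spots each glow above background more than chance allows, each with a p-value under 7%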
NFkB SMM: binders of human NF-kappa-B p105 | P19838 | Small molecule microarray, anti-His fluorescence binding | calls only | actives 1.3% (n = 17,000) | AID 624139;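 active = spot fluorescence over background significantly raised, with a chance value under 7% in all four replicate spots of the compound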;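 also: probe protein is his-tagged human p50 processed subunit at 1 µg/ml; raw spot fluorescence signals with no normalization applied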
Target sequence (P19838 1-433 limits assumed): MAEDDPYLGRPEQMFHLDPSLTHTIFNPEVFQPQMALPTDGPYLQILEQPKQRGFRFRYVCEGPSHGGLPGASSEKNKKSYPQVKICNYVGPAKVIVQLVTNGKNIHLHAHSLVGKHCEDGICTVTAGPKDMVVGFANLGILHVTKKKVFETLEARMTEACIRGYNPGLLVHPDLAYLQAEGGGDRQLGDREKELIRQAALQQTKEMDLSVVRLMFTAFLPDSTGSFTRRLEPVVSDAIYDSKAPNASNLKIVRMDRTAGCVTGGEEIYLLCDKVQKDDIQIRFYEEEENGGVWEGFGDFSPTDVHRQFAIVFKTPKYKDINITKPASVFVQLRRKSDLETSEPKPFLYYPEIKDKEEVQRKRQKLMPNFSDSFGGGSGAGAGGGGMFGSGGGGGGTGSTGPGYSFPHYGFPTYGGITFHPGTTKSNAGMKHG
c-Myc SMM: binds human c-Myc on microarray; P01106; small molecule microarray, His-c-Myc binding, anti-His fluorescence; calls only; actives 1.5% (n = 17,000);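 active = spot fluorescence over background with P-value below 7% in all four replicate spots, showing protein binding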;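 also: score is binary with 100 for all four spots passing and 0 otherwise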
Active calls of the source: *; i = inactive; + = active, no number.

SMILES	STAT3 SMM	p53 mut binder	NFkB SMM	c-Myc SMM
C[C@H](CO)N1C[C@H](C)[C@@H](CN(C)Cc2ccc(C(F)(F)F)cc2)Oc2ccc(NC(=O)Cc3cn(C)c4ccccc34)cc2CC1=O	i	i	+	+
C[C@@H]1CN([C@@H](C)CO)C(=O)c2cc(NC(=O)C3CCCCC3)ccc2O[C@@H](C)CCCCO[C@@H]1CN(C)C(=O)C1CCCCC1	i	i	+	+
O=C(N[C@@H](Cc1ccccc1)Cn1cc(CN2C(=O)COC[C@H]2c2ccccc2)nn1)c1ccccc1	i	+	i	i
CC(C)=CCc1c(O)cc(O)c2c(=O)cc(-c3ccc(O)cc3)oc12	i	i	i	i
C[C@@H]1CN([C@@H](C)CO)C(=O)c2cc(NC(=O)Cc3ccccc3)ccc2O[C@@H](C)CCCCO[C@@H]1CN(C)C(=O)CCC(F)(F)F	i	i	i	i
CN(CC(=O)O)S(=O)(=O)c1cc(Cl)ccc1Cl	i	i	+	+
CN(C/C=C/c1ccccc1[N+](=O)[O-])CCc1ccccn1	i	i	i	i
C[C@H](CO)N1C[C@H](C)[C@@H](CN(C)C(=O)NC2CCCCC2)Oc2ccc(NS(=O)(=O)c3ccc(Cl)cc3)cc2C1=O	i	i	i	i
O=C1c2cccc3cccc(c23)C(=O)N1CCCSc1ncn[nH]1	i	i	i	+
C[C@@H]1CCCCO[C@H](CN(C)C(=O)Nc2ccc(C(F)(F)F)cc2)[C@@H](C)CN([C@@H](C)CO)C(=O)c2cc(NC(=O)Cc3ccccc3)ccc2O1	i	+	+	i
Cc1ccccc1NC(=O)COc1ccc(-c2nc3sc4c(c3c(=O)[nH]2)CCCC4)cc1	i	i	i	i
CC1OC(OCC2(C)C=C3C4CCC5C6(C)CCC(O)C(C)(COC7OC(CO)C(O)C(O)C7O)C6CCC5(C)C4(C)CCC3(C(=O)O)CC2)C(O)C(O)C1O (stereo unspecified)	i	i	i	i
COc1ccc(S(=O)(=O)N(C)CC(=O)O)cc1	i	i	i	+
Cc1noc(C)c1S(=O)(=O)N(C)C[C@@H]1OCCCC[C@H](C)Oc2ccc(NC(=O)NC(C)C)cc2C(=O)N([C@H](C)CO)C[C@H]1C	i	i	+	+
COC(=O)c1ccccc1NC(=O)C(C)Oc1ccccc1 (stereo unspecified)	i	i	i	i
COc1ccc(NC(=O)Nc2ccc3c(c2)C(=O)N([C@@H](C)CO)C[C@@H](C)[C@@H](CN(C)S(=O)(=O)c2ccc(OC)cc2)O3)cc1	i	i	i	i
C[C@@H]1CCCCO[C@@H](CN(C)C(=O)Nc2ccc(C(F)(F)F)cc2)[C@@H](C)CN([C@H](C)CO)C(=O)c2cc(NS(C)(=O)=O)ccc2O1	i	i	i	i
CC(C)NC(=O)N(C)C[C@H]1OCCCC[C@H](C)Oc2ccc(NC(=O)CCC(F)(F)F)cc2C(=O)N([C@H](C)CO)C[C@@H]1C	i	i	+	+
C[C@H](CO)N1C[C@H](C)[C@H](CN(C)C(=O)CCC(F)(F)F)OCCCC[C@H](C)Oc2ccc(NC(=O)CCC(F)(F)F)cc2C1=O	i	i	+	+
Cc1ccc(S(=O)(=O)N2CCC[C@H]2Cn2cc(CN3C(=O)COC[C@H]3c3ccccc3)nn2)cc1	i	+	i	i
C[C@@H]1CCCCO[C@H](CN(C)Cc2ccc(Cl)c(Cl)c2)[C@@H](C)CN([C@@H](C)CO)C(=O)c2cc(NC(=O)CCC(F)(F)F)ccc2O1	i	i	i	i
C[C@H](CO)N1C[C@H](C)[C@@H](CN(C)C(=O)Nc2ccccc2)Oc2c(NC(=O)c3cnccn3)cccc2C1=O	i	i	i	i
C[C@H](CO)N1C[C@H](C)[C@H](CN(C)C(=O)Nc2ccccc2)Oc2ncc(-c3cccc(C(F)(F)F)c3)cc2C1=O	i	i	+	+
COc1ccc(S(=O)(=O)N(C)C[C@H]2Oc3ccc(NC(=O)Nc4ccc(C(F)(F)F)cc4)cc3CC(=O)N([C@H](C)CO)C[C@H]2C)cc1	i	i	i	+
COc1ccc(S(=O)(=O)N(C)C[C@@H]2Oc3ccc(NC(=O)Cc4ccccc4)cc3CC(=O)N([C@@H](C)CO)C[C@@H]2C)cc1	i	i	i	i
SMILES	STAT3 SMM	p53 mut binder	NFkB SMM	c-Myc SMM
CC(C)NC(=O)Nc1ccc2c(c1)C(=O)N([C@@H](C)CO)C[C@@H](C)[C@H](CN(C)C(=O)Nc1ccccc1)OCCCC[C@@H](C)O2	i	i	i	i
C[C@@H]1CCCCO[C@H](CN(C)C(=O)Cc2ccccc2)[C@H](C)CN([C@@H](C)CO)C(=O)c2cc(NC(=O)Nc3ccc(F)cc3)ccc2O1	+	i	i	i
Cn1nnnc1SCCNC/C=C/c1ccccc1	i	i	i	+
COc1c(C=O)c(O)cc2c1C(=O)c1ccccc1C2=O	i	i	i	+
N#Cc1c(-c2ccccc2)nc(SCCN2C(=O)c3ccccc3C2=O)[nH]c1=O	i	i	i	i
CC(C)NC(=O)N(C)C[C@H]1OCCCC[C@H](C)Oc2ccc(NC(=O)Nc3ccc(C(F)(F)F)cc3)cc2C(=O)N([C@@H](C)CO)C[C@H]1C	i	i	+	+
Cc1noc(C)c1S(=O)(=O)Nc1ccc2c(c1)C(=O)N([C@@H](C)CO)C[C@H](C)[C@H](CN(C)Cc1ccccc1)O2	i	i	i	i
C[C@@H]1CN([C@@H](C)CO)C(=O)c2cccc(NC(=O)Nc3ccc4c(c3)OCO4)c2O[C@H]1CN(C)S(=O)(=O)c1ccccc1	i	i	i	i
CC(C)NC(=O)Nc1ccc2c(c1)C(=O)N([C@@H](C)CO)C[C@@H](C)[C@@H](CN(C)S(=O)(=O)c1ccccc1)OCCCC[C@@H](C)O2	+	i	i	+
CC(C)NC(=O)Nc1ccc2c(c1)C(=O)N([C@H](C)CO)C[C@H](C)[C@H](CN(C)S(=O)(=O)c1ccccc1)OCCCC[C@@H](C)O2	i	i	i	i
Cc1noc(C)c1NC(=O)N(C)C[C@H]1OCCCC[C@@H](C)Oc2ccc(NS(C)(=O)=O)cc2C(=O)N([C@H](C)CO)C[C@@H]1C	i	i	i	i
Cc1noc(C)c1S(=O)(=O)Nc1ccc2c(c1)CC(=O)N([C@H](C)CO)C[C@@H](C)[C@@H](CN(C)Cc1ccc(-c3ccccc3)cc1)O2	+	i	i	+

High-throughput results (PubChem BioAssay)
